The source made the active and inactive calls. The call rests on the fitted dose curve.
assay: G protein-coupled receptor (GPCR) small molecule agonists, calcium flux assay: HEK293 wild type cell line counter screen (AID 1920065); conditions: HEK293 WT calcium flux, fluorescence, agonist mode; series mostly up to 57.6 µM; activation: at the top concentration
Excerpt: U.S. Tox21 Program National Center for Advancing Translational Sciences [NCATS] Division of Preclinical Innovation [DPI] U.S. Environmental Protection Agency [EPA] National Institutes of Environmental Health Sciences [NIEHS] National Toxicology Program [NTP] U.S. Food and Drug Administration [FDA] Assay overview: The increased intracellular calcium release that occurred upon G protein-coupled receptor (GPCR) activation led to the frequent use of calcium flux assays to detect GPCR activation. For the purpose of studying and screening compounds that may activate GPCR, receptor-overexpressing models were typically generated using Hek293 wild-type (WT) cells. In order to eliminate the compounds that may have induced calcium release for non-specific activation, a counter-assay utilizing calcium flux on Hek293 WT cells was performed. The data were formulated in order to serve as a control for any calcium flux detection utilizing Hek293 cells with either GPCR overexpression or gene modification. The procurement of Hek293 WT cells from ATCC. Fluorescence intensity can be utilized to determine the activation of the compound in a calcium flux assay. As a counter control, this cell line was utilized to screen the Tox21 10K compound library.
Assay Protocol Summary: Hek293 cells were dispensed at 1500cells/4uL/well in 1536-well black wall/clear bottom plates using a multidrop dispenser. After the assay plates were incubated at a 37 C/5% CO2 incubator for 18 hours, 4 uL of Calcium Dye Solution was added to each well. The plates were incubated at 37 C for 1 hour. For agonist mode, 23 nL of compounds dissolved in DMSO, positive control (ATP) or DMSO only was transferred to the assay plate by a pin tool station. The fluorescence intensity in the plates was measured using FDSS 7000EX kinetic plate reader with a filter set of Ex/Em=480/540 for 3 min at 1 sec intervals. Each test compound was measured at 15 concentrations and in triplicates.
On the % scale 0 is the no-effect control and ±100 the full control effect; potency means the concentration at half of the fitted maximal effect.

Structure (SMILES)	activation	Potency
O=C(c1ccccc1)C1CCCCC1	0.975% (inactive)	–
CN[C@H]1CC[C@@H](c2ccc(Cl)c(Cl)c2)c2ccccc21	-0.151% [at 26.5 µM] (inactive)	–
CCCCCCCCCCCCCCCCN(C)C	-0.794% [at 5.23 µM] (inactive)	–
CC1(COc2ccc(CC3SC(=O)NC3=O)cc2)CCCCC1 (stereo not given)	0.0225% [at 26.5 µM] (inactive)	–
COc1nccnc1NS(=O)(=O)c1ccc(N)cc1	0.0425% [at 26.5 µM] (inactive)	–
O=C(Cl)c1cc(C(=O)Cl)cc(C(=O)Cl)c1	-0.629% (inactive)	–
CCCCCCCCS(=O)C(C)Cc1ccc2c(c1)OCO2 (stereo not given)	-1.06% (inactive)	–
O=C(O)COC(=O)Cc1ccccc1Nc1c(Cl)cccc1Cl	0.45% [at 26.5 µM] (inactive)	–
COP(=O)(OC)OC(c1ccc(Cl)cc1)P(=O)(OC)OC (stereo not given)	-0.813% [at 26.5 µM] (inactive)	–
CC(C)NC[C@@H](O)COc1cccc2ccccc12	0.0457% [at 26.5 µM] (inactive)	–
CCOC(=O)Nc1ccc2c(c1)N(C(=O)CCN1CCOCC1)c1ccccc1S2	-1.53% [at 26.5 µM] (inactive)	–
Nc1cccc(O)c1	0.384% (inactive)	–
[O-][N+](=Nc1ccccc1)c1ccccc1	-0.439% (inactive)	–
CC(=O)N(CC(O)CO)c1c(I)c(C(=O)NCCO)c(I)c(C(=O)NCC(O)CO)c1I (stereo not given)	-0.004% [at 26.5 µM] (inactive)	–
CO/N=C(/C(=O)N[C@@H]1C(=O)N2C(C(=O)OCOC(=O)C(C)(C)C)=C(C)CS[C@H]12)c1csc(N)n1	0.452% [at 26.5 µM] (inactive)	–
CC1(C)C(=O)NC(=O)N1CO	-0.435% (inactive)	–
CC1=CC(=C(c2ccc(N)cc2)c2ccc(N)cc2)C=CC1=N	-0.23% [at 5.23 µM] (inactive)	–
CCCC(=O)OC[C@@H](OC(=O)CCC)[C@@H](OC(=O)CCC)[C@H](Cn1c2nc(=O)[nH]c(=O)c-2nc2cc(C)c(C)cc21)OC(=O)CCC	–	15.1 µM (active)
CC(C)=CC(C)(C)C	0.176% (inactive)	–
Cc1ncc(COP(=O)(O)O)c(C=O)c1O	0.851% [at 26.5 µM] (inactive)	–

Structure (SMILES)	activation	Potency
C=Cc1ccncc1	0.119% (inactive)	–
c1ccc(Sc2ccccc2)cc1	0.005% (inactive)	–
CCCCCCCCCCCCCCCC(=O)OC/C=C(C)/C=C/C=C(C)/C=C/C1=C(C)CCCC1(C)C	0.034% (inactive)	–
CC(C)OC(=O)c1cc(C(=O)OC(C)C)cc([N+](=O)[O-])c1	-2.26% (inactive)	–
CN(C)CCOc1ccccc1Cc1ccccc1	0.15% [at 26.5 µM] (inactive)	–
CCCCCCCCCCCCCC(=O)OC	0.587% (inactive)	–
NC(=O)c1ccccc1C(N)=O	-0.457% (inactive)	–
O=C1CN(/N=C/c2ccc([N+](=O)[O-])o2)C(=O)N1	–	inactive
CCCCCCCCCCCCCC[P+](CCCC)(CCCC)CCCC (tested in a mixture with another compound)	0.284% (inactive)	–
O=S(=O)(c1cccc2cnccc12)N1CCCNCC1	0.424% [at 26.5 µM] (inactive)	–
NC(=O)c1cc[n+](CC2=C(C(=O)[O-])N3C(=O)[C@@H](NC(=O)Cc4cccs4)[C@H]3SC2)cc1	0.122% [at 26.5 µM] (inactive)	–
CCCCOC(=O)CC#N	0.0843% (inactive)	–
CC(CC=O)c1ccccc1 (stereo not given)	-0.0248% (inactive)	–
O=C(OCC(O)CO)c1ccccc1Nc1ccnc2cc(Cl)ccc12 (stereo not given)	-0.305% [at 26.5 µM] (inactive)	–
CC(C)[C@H]1CC[C@H](C)C[C@@H]1O	0.628% (inactive)	–
CCCCO	-0.0432% (inactive)	–
OCCN1CCOCC1	0.16% (inactive)	–
Cc1ncc([N+](=O)[O-])n1CC(O)CCl (stereo not given)	-0.652% [at 26.5 µM] (inactive)	–
NC(=O)c1nc(-c2cccc(-c3cc(F)ccc3OCC(F)(F)C(F)(F)F)c2)n[nH]1	-1.83% (inactive)	–
CC(C)CCOC(=O)c1ccc(N(C)C)cc1	-0.244% [at 26.5 µM] (inactive)	–

Reference: PubChem BioAssay (Tox21)
